{"source": "PubChem BioAssay (Tox21)", "note": "Results filed as inconclusive are left out. The source holds several records for some structures; these can differ, active in one and inactive in another. Activity calls are given as the source filed them. The call rests on the fitted dose curve; in most records, active means well fitted cell-killing curve with a large enough effect in the repeat runs; inconclusive means weak or mixed curves, or effect the other way; inactive means flat fitted curve, though single readings scatter. On the % scale 0 is the no-effect control and ±100 the full control effect; potency means the concentration at half of the fitted maximal effect."}
{"experiment": "qHTS RealTime-Glo MT Cell Viability Assay in HEK293 cells - 40 hour (AID 1224874); further: nearly all actives have a fitted effect of over 50% in size", "conditions": "RealTime-Glo luminescence; max response: active compounds read low", "source_text": "U.S. Tox21 Program National Center for Advancing Translational Sciences [NCATS] NIH Chemical Genomics Center [NCGC] U.S. Environmental Protection Agency [EPA] National Institutes of Environmental Health Sciences [NIEHS] National Toxicology Program [NTP] U.S. Food and Drug Administration [FDA] Tox21 Assay Overview: Measure of cell viability is critical in the cell-base assay. Analysis of cell viability is necessary for the characterization of cell responses to cytotoxic drugs and environmental stress. A RealTime-Glo MT Cell Viability Assay to monitor cell viability in real time of continues cell culture during 40 hours of compound treatment was used to screen Tox21 10K library compounds in Hek293 cells. The RealTime-Glo MT Cell Viability Assay is a nonlytic, homogeneous, bioluminescent method to measure cell viability in real time using a simple, plate-based method. The assay involves adding NanoLuc luciferase and a cell-permeant prosubstrate to cells in culture. Viable cells reduce the proprietary prosubstrate to generate a substrate for NanoLuc luciferase. This substrate diffuses from cells into the surrounding culture medium, where it is rapidly used by the NanoLuc Enzyme to produce a luminescent signal. The signal correlates with the number of viable cells, making the assay well suited for cytotoxicity studies.\nTox21 Assay Protocol Summary: The mixture of Hek293 cell suspension and reagents were dispensed at 600cells/6 ul/well in 1536-well tissue culture treated black solid bottom plates using a Multidrop dispenser. After the assay plates were incubated at a 37 C/5% CO2 incubator for 5 hours, 23 nL of compounds dissolved in DMSO, positive and negative controls was transferred to the assay plate by a pintool work station. The plates were incubated at 37 C for 40 hours. The luminescence intensity were measured at 0h, 8h, 16h, 24h, 32h and 40h time points using ViewLux plate reader during compound treatment."}
{"compound": "CCOCCOC(C)=O", "max response": "4.22% (inactive)"}
{"compound": "CC(=O)O[C@H]1CC[C@@]2(C)C(=CC[C@@H]3[C@@H]2CC[C@]2(C)C(=O)CC[C@@H]32)C1", "Potency": "54.9 µM (active)"}
{"compound": "CC(C)(C)OO", "max response": "12.3% (inactive)"}
{"compound": "BrCC(Br)c1ccccc1", "note": "(stereo not given)", "max response": "1.25% (inactive)"}
{"compound": "COc1ccc(N)cc1N", "Potency": "50.5 µM (active)", "max response": "-27.7% (inactive)"}
{"compound": "BrC(Br)C(Br)(Br)Br", "Potency": "27.7 µM (active)"}
{"compound": "N#C/C=C/c1ccccc1", "max response": "-0.121% (inactive)"}
{"compound": "CCS(=O)(=O)c1cccnc1S(=O)(=O)NC(=O)Nc1nc(OC)cc(OC)n1", "max response": "6.92% (inactive)"}
{"compound": "O=C(O)c1cc[c]([Hg][Cl])cc1", "Potency": "15.5 µM (active)"}
{"compound": "C=CCOC(N)=O", "max response": "0.832% (inactive)"}
{"compound": "FC(F)(F)c1cccc(C2=CCN(CCc3ccc4ccccc4c3)CC2)c1", "max response": "2.33% (inactive)"}
{"compound": "CC(C)N1C(=O)N(c2ccccc2)CSC1=NC(C)(C)C", "Potency": "21.9 µM (active)"}
{"compound": "CC(C)C1CCC(Cc2ccc(Cl)cc2)C1(O)Cn1cncn1", "note": "(stereo not given)", "Potency": "10.9 µM (active)"}
{"compound": "CC(C)OC(=O)C(O)(c1ccc(Cl)cc1)c1ccc(Cl)cc1", "Potency": "24.5 µM (active)"}
{"compound": "C=CC(=O)OCCCCOC(=O)C=C", "Potency": "34.7 µM (active)"}
{"compound": "CCCCOCN(C(=O)CCl)c1c(CC)cccc1CC", "max response": "-10.8% (inactive)"}
{"compound": "O=c1ssc(Cl)c1Cl", "Potency": "13.8 µM (active)"}
{"compound": "CC(C)CCCCCOC(=O)c1ccccc1C(=O)OCCCCCC(C)C", "max response": "-3.2% (inactive)"}
{"compound": "Cl/C=C\\CCl", "max response": "11.8% (inactive)"}
{"compound": "N#Cc1ccc(O)cc1", "max response": "-7.33% (inactive)"}
{"compound": "CN(CCCC(O)c1cccnc1)N=O", "note": "(stereo not given)", "max response": "-1.33% (inactive)"}
{"compound": "O=[N+]([O-])c1ccc(Oc2ccc(C(F)(F)F)cc2[N+](=O)[O-])cc1", "Potency": "17.4 µM (active)"}
{"compound": "FC(Cl)(Cl)Cl", "max response": "-2.7% (inactive)"}
{"compound": "CCCCCCCCCCCCCC[P+](CCCCCC)(CCCCCC)CCCCCC", "note": "(tested in a mixture with another compound)", "Potency": "3.47 µM (active)"}
{"compound": "CN(C)C1CSSSC1", "max response": "3.22% (inactive)"}
{"compound": "CC(C)OS(C)(=O)=O", "max response": "0.77% (inactive)"}
{"compound": "ClC1=C(Cl)[C@]2(Cl)[C@@H]3[C@@H](Cl)[C@H](Cl)C[C@@H]3[C@@]1(Cl)C2(Cl)Cl", "max response": "7.93% (inactive)"}
{"compound": "COc1cc(N)c(Cl)cc1C(=O)NC1CN2CCC1CC2", "note": "(stereo not given)", "max response": "-15.3% (inactive)"}
{"compound": "Cc1cc(C)cc(OP(=O)(Oc2cc(C)cc(C)c2)Oc2cc(C)cc(C)c2)c1", "max response": "-16.9% (inactive)"}
{"compound": "N#Cc1ccccc1Cl", "max response": "-1.15% (inactive)"}
{"compound": "CCc1cc(C)cc(CC)c1-c1c(OC(=O)C(C)(C)C)n2n(c1=O)CCOCC2", "max response": "-25.1% (inactive)"}
{"compound": "NNC(=O)c1ccccc1", "max response": "-4.85% (inactive)"}
{"compound": "BrCBr", "max response": "10.5% (inactive)"}
{"compound": "CCN", "max response": "19.6% (inactive)"}
{"compound": "CCc1ccccc1C", "max response": "0.859% (inactive)"}
{"compound": "CC(C)OC(=S)S", "max response": "12.1% (inactive)"}
{"compound": "[Cd+2].[Cl-].[Cl-]", "Potency": "12.4 µM (active)"}
{"compound": "Oc1ccc(C(=C(Cl)Cl)c2ccc(O)cc2)cc1", "Potency": "43.6 µM (active)"}
{"compound": "N#CNC#N", "max response": "1.5% (inactive)"}
